Source: PubChem BioAssay AID1159580 (chemical genetic matrix, 2015)
Several values for one entry are separate records, joined by “and”; a condition that tells them apart may be missing. Equal entries are not always repeated. The campaign covered roughly 5,500 compounds. About 2,000 (36%) were called active. Inconclusive results (about 18%) are left out. Cut-off read from the data, not from the text of the source: active = normalized growth mostly below about 0.91 (no sharp cut-off); inconclusive = no clear call, values can overlap the other calls; inactive = mostly above about 0.92. The list shows a part of the results.

Assay: chemical genetic growth profiling, strain panel (AID 1159580);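 note: tested at 20 µM; growth read once vehicle control cultures reached saturation at 30 °C; 1 = growth at the plate median or of vehicle wells; lower values mean less growth of the strain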
Conditions: S. cerevisiae deletion strains, growth OD

Measured: normalized growth

O=C(CCCN1CCC2(CC1)C(=O)NCN2c1ccccc1)c1ccc(F)cc1
inactive: locus YAL021C, strain ccr4, hits give low values 0.956 | locus YAL026C, strain drs2, hits give low values 0.981 | locus YAL030W, strain snc1, hits give low values 0.983 | locus YAL040C, strain CLN3, hits give low values 0.989 | locus YBL061C, strain skt5, hits give low values 0.979 | locus YBR009C, strain hhf1, hits give low values 1.02 | locus YBR021W, strain FUR4, hits give low values 1 | locus YBR023C, strain chs3, hits give low values 0.995 | locus YBR171W, strain sec66, hits give low values 0.965 | locus YBR229C, strain ROT2, hits give low values 0.964 | locus YBR231C, strain swc5, hits give low values 1.04 | locus YBR279W, strain paf1, hits give low values 0.983 | locus YCL016C, strain dcc1, hits give low values 0.975 | locus YCL029C, strain bik1, hits give low values 0.995 | locus YCL061C, strain MRC1 (second series), hits give low values 0.999 | locus YCL061C, strain MRC1, hits give low values 0.981 | locus YCL069W, strain vba3, hits give low values 0.98 | locus YCR088W, strain abp1, hits give low values 0.982 | locus YDL005C, strain med2, hits give low values 0.961 | locus YDL035C, strain GPR1, hits give low values 0.992 | locus YDL040C, strain nat1, hits give low values 0.982 | locus YDL074C, strain BRE1, hits give low values 0.972 | locus YDL101C, strain DUN1, hits give low values 0.984 | locus YDL134C, strain PPH21, hits give low values 1.01 | locus YDL185W, strain tfp1, hits give low values 0.969 | locus YDL192W, strain arf1, hits give low values 0.997 | locus YDR001C, strain nth1, hits give low values 0.979 | locus YDR069C, strain doa4, hits give low values 0.946 | locus YDR101C, strain arx1, hits give low values 0.988 | locus YDR137W, strain rgp1, hits give low values 0.993 | locus YDR150W, strain NUM1, hits give low values 0.996 | locus YDR159W, strain sac3, hits give low values 0.998 | locus YDR162C, strain NBP2, hits give low values 0.999 | locus YDR195W, strain ref2 1.01 | locus YDR297W, strain sur2, hits give low values 0.981 | locus YDR318W, strain mcm21, hits give low values 0.993 | locus YDR334W, strain swr1, hits give low values 0.969 | locus YDR335W, strain msn5, hits give low values 0.966 | locus YDR363W, strain ESC2, hits give low values 0.999 | locus YDR388W, hits give low values 0.996 | locus YDR392W, strain spt3, hits give low values 0.881 | locus YDR502C, strain sam2, hits give low values 0.989 | locus YEL003W, strain gim4, hits give low values 0.991 | locus YEL037C, strain rad23, hits give low values 0.983 | locus YEL061C, strain CIN8 (second series), hits give low values 0.992 | locus YEL061C, strain CIN8, hits give low values 0.988 | locus YER002W, strain NOP16, hits give low values 0.993 | locus YER015W, strain faa2, hits give low values 1 | locus YER016W, strain bim1, hits give low values 0.936 | locus YER110C, hits give low values 0.99 | locus YER111C, strain swi4, hits give low values 0.966 | locus YER155C, strain BEM2 (second series), hits give low values 0.966 | locus YER155C, strain BEM2, hits give low values 1 | locus YER167W, strain BCK2, hits give low values 0.995 | locus YFR010W, strain ubp6, hits give low values 1 | locus YGL078C, strain dbp3, hits give low values 0.994 | locus YGL086W, strain mad1, hits give low values 0.988 | locus YGL167C, strain pmr1, hits give low values 0.922 | locus YGL173C, strain kem1, hits give low values 0.998 | locus YGL227W, strain vid30, hits give low values 0.993 | locus YGL240W, strain doc1, hits give low values 0.991 | locus YGL248W, strain PDE1, hits give low values 0.975 | locus YGL253W, strain hxk2, hits give low values 0.993 | locus YGR078C, strain PAC10, hits give low values 0.967 | locus YGR135W, strain pre9, hits give low values 0.997 | locus YGR229C, strain SMI1, hits give low values 0.994 and 0.978 | locus YGR252W, strain gcn5, hits give low values 0.96 | locus YHR013C, strain ard1, hits give low values 0.91 | locus YHR027C, strain rpn1, hits give low values 0.994 | locus YHR030C, strain SLT2, hits give low values 1 and 0.988 | locus YHR079C, strain IRE1 (second series), hits give low values 0.989 | locus YHR079C, strain IRE1, hits give low values 1.01 | locus YHR094C, strain hxt1, hits give low values 0.998 | locus YHR129C, strain ARP1, hits give low values 1 | locus YHR142W, strain chs7, hits give low values 0.964 | locus YHR200W, strain rpn10, hits give low values 0.987 | locus YIL066C, strain RNR3, hits give low values 0.972 | locus YIL073C, strain SPO22, hits give low values 1.07 | locus YIL125W, strain kgd1, hits give low values 0.984 | locus YIR030C, strain dcg1, hits give low values 0.994 | locus YJL092W, strain hpr5, hits give low values 0.974 | locus YJL095W, strain BCK1 (second series), hits give low values 0.982 | locus YJL095W, strain BCK1, hits give low values 0.968 and 1.01 | locus YJL115W, strain asf1, hits give low values 0.966 | locus YJL129C, strain trk1, hits give low values 0.949 | locus YJL134W, strain LCB3, hits give low values 1 | locus YJL154C, strain vps35, hits give low values 0.969 | locus YJL164C, strain tpk1, hits give low values 0.984 | locus YJL166W, strain qcr8, hits give low values 0.99 | locus YJL168C, strain set2, hits give low values 0.986 | locus YJL187C, strain SWE1 (second series), hits give low values 0.969 | locus YJR043C, strain POL32, hits give low values 0.997 | locus YJR066W, strain TOR1, hits give low values 0.938 | locus YJR075W, strain HOC1, hits give low values 0.985 and 0.996
